HT1080 IDH1KD tx: HT-1080 IDH1 knockdown cell toxicity (counter line); HT-1080 IDH1 knockdown viability, ATP luminescence, 48 h; Potency, µM (titrated, usually from 46.1 µM), without a hit: at the highest dose activity, negative = toxicity, usual class: cytotoxic; 2% of 360,000 active;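 also: potency is read from the fitted curve at half-maximal effect; 0% = DMSO wells and -100% = cell-free medium wells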
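Luminescent ATP read-out (CellTiter-Glo, 10 min at room temperature) after 48 h compound exposure at 37 °C gave viability of IDH1-knockdown HT-1080 cells. Activity was normalised to DMSO and cell-free wells, then fitted as concentration-response curves.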
HT1080-NT tox: kills 2HG-producing HT-1080-NT fibrosarcoma cells | HT-1080-NT fibrosarcoma viability, CellTiter-Glo ATP luminescence, 48 h | Potency, µM (top dose mostly 46.1 µM), inactives show at the top dose activity, negative = less viability, actives largely listed as cytotoxic | 1.6% of 360,000 active;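 also: NT is the 2HG producing partner of a matched IDH1 knockdown line; potency is read from the fitted curve at half-maximal effect; 0% = DMSO-treated cells and -100% = media-only wells without cells; nearly all actives have a fitted effect of over 55% in size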
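Toxicity toward the 2HG-producing NT line was scored as %Activity, normalised to DMSO and no-cell wells, from CellTiter-Glo luminescence after 48 hours' treatment.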
IL1B secr inh: inflammasome signaling inhibition, IL-1 beta readout; AID 743279; activity change, % at 57.5 µM; 4.7% of 360,000 active; THP-1 LPS/ATP IL-1B secretion, AlphaLISA, 16 h; stronger effect = lower value; in the data active = activity change below about -50%; inconclusive = mostly about -30% to -49%
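THP-1 cells pretreated 1 hr with compounds (up to 57.5 uM final), then stimulated with LPS (250 ng/mL final) plus ATP (1.25 mM final); secreted IL-1B measured by AlphaLISA after 16 hr, decreased signal indicating inhibition.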
TDP1 cell CPT: growth inhibition of DT40 Tdp1-/-;hTDP1 cells with camptothecin (screen for TDP1 inhibitors); 12% of 420,000 active; Potency, µM (highest dose often 46.2 µM), inactives show at the top dose activity change, negative = growth inhibition, actives largely listed as inhibitors; chicken DT40 Tdp1-/-;hTDP1 cells + 20 nM CPT, ATP luminescence, 48 h; also: potency is read from the fitted curve at half-maximal effect; nearly all actives have a fitted effect of over 55% in size
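Cell growth measured by CellTiter-Glo luminescence after a minimum 48 h, 37 C compound exposure with 20 nM CPT in Tdp1-knockout DT40 cells stably expressing hTDP1, seeded 400/well; qHTS titration format.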
TDP1 cell noCPT: qHTS for Inhibitors of human tyrosyl-DNA phosphodiesterase 1 (TDP1): qHTS in cells in absence of CPT | Potency, µM (highest dose often 46.2 µM), for inactives: top-dose activity change, negative = growth inhibition, actives largely listed as inhibitors | 15% of 420,000 active | AID 686978, 2013 | DT40 Tdp1-/- hTDP1 cells, no CPT, ATP luminescence, 48 h; also: potency is read from the fitted curve at half-maximal effect; nearly all actives have a fitted effect of over 55% in size
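Seeded 400 DT40-hTDP1 cells/well (vehicle DMSO, no 20 nM CPT); pinned compounds; ≥48 hr at 37 °C; CellTiter-Glo luminescence as viability measure.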
Numbers without * were called inactive; u = inconclusive; x = not tested or not shown; [ ] = another dose, or the depositor's remark. Sampled rows, rich in hits. Any-hit rate of the full collection: about 19%. Unless noted, calls follow the shape of the dose curve; as a rule, active = well fitted curve in the direction sought with a large enough effect; inconclusive = small, poorly fitted or top-dose-only effect, or another doubt; inactive = no such curve, though single readings can be large; an effect the other way counts as inactive or inconclusive. Unless noted, % is scaled to controls: 0 for no effect and ±100 for the full control effect.

SMILES	HT1080 IDH1KD tx	HT1080-NT tox	IL1B secr inh	TDP1 cell CPT	TDP1 cell noCPT
CCCCn1c(=O)nc2n(-c3ccc(F)cc3)c3ccccc3cc-2c1=O	x	x	x	9%	-9%
NC(=S)NNc1cccc(Cl)c1	3%	0%	-4	16µM*	15µM*
Cc1ccc(CNCCCSc2nc(C)cc(C)n2)cc1	-8%	-10%	u	u	u
Cc1cc(C)cc(NC(=O)CSc2nc(=O)n(CCCN3CCOCC3)c3c2CCCC3)c1	-6%	1%	-52*	-26%	u
CCC(CC)C(=O)Nc1cc(C)cc(C)c1	18%	16%	4	-27%	-12%
Clc1ccc(Nc2nc(-c3ccncc3)cs2)cc1	8%	-1%	-13	-20%	4%
CCCCOC(=O)c1ccc(Nc2nc3ccc(C)cc3n3cnnc23)cc1	x	x	x	-1%	-22%
Cc1cc2c(cc1C)C(c1ccccc1OC(C)C)CC(=O)N2 (configuration not stated)	2.3µM*	4.1µM*	-10	u	u
COc1ccc(Nc2cc(C(=O)NCCCN3CCN(C)CC3)c3ccccc3n2)c(OC)c1	-2%	-10%	u	u	23µM*
CC1CC(C)CN(C(=O)c2cc(S(=O)(=O)N3CCCCC3)ccc2Cl)C1 (configuration not stated)	0%	-2%	48	16µM*	15µM*
C/C=C/c1cc(CN2CCN(c3ccc(OC)cc3)CC2)c(O)c(OC)c1	-1%	-2%	-2	u	u
O=C(CSc1nnc2c(Cl)cc(C(F)(F)F)cn12)NCc1ccc(F)cc1	16%	13%	6	4%	-23%
COc1ccc(NC(=O)N2CCCC(c3nc(-c4ccc(C(C)C)cc4)no3)C2)cc1 (configuration not stated)	u	11µM*	-50*	u	21µM*
CCc1ccc(S(=O)(=O)c2nnn3c2nc(Nc2ccc(NC(C)=O)cc2)c2sccc23)cc1	x	x	x	23µM*	u
COc1cccc(/C=N/NC(=O)c2c(C)nc3ccc(Br)cn23)c1O	u	u	187	4.6µM*	3.3µM*
CC(C)C[C@H]1CNC(=O)C(=O)N1C[C@@H]1CCCN1C[C@H](Cc1ccc(O)cc1)N1C[C@H](Cc2ccccc2)N(CC2CCCCCC2)C(=O)C1=O	u	u	-3	u	u
CC(C)(C)c1ccc(-c2ccc3c(c2)S(=O)(=O)c2ccccc2C3=O)cc1	-1%	2%	16	u	23µM*
Cc1ccc(-c2nc3ccc([N+](=O)[O-])cc3[nH]2)cc1	20%	7%	-15	u	21µM*
COc1ccc(/C=N\NC(=O)c2c(C)nc3ccc(Br)cn23)cc1	0.58µM*	u	75	0.58µM*	0.73µM*
Cc1ccc(-n2nc(C)c(C(=O)NCCCN3CCN(c4cccc(Cl)c4)CC3)c2-n2cccc2)cc1	x	x	x	8.2µM*	5.8µM*
CCCSc1ccc([C@H]2N[C@@](C)(C(=O)OC)[C@H]3C(=O)N(C)C(=O)[C@@H]23)cc1	6%	10%	13	-29%	-30%
CCn1c(SC(C)C(=O)Nc2ccc3c(c2)OCCO3)nnc1C1CC1 (configuration not stated)	-2%	-2%	22	1%	27%
CC(C)(C)c1ccc(OCCn2nc(C(=O)O)c3ccccc3c2=O)cc1	-14%	-5%	5	16µM*	21µM*
CCN(CCn1cccn1)Cc1cn[nH]c1-c1ccc(-c2ccccc2)cc1	-15%	-1%	-22	u	23µM*
COc1ccccc1CNS(=O)(=O)c1ccc2c(c1)N(C(C)=O)CC(C)S2 (configuration not stated)	u	-15%	-1	3%	u
CC1(C)OC2CC3C4CC(F)C5=CC(=O)C=CC5(C)C4(F)C(O)CC3(C)C2(C(=O)CO)O1 (configuration not stated)	35%	u	-50*	-4%	1%
O=C(NCc1cccs1)c1ccc2sc(COCCO)nc2c1	7%	27%	6	-5%	-20%

Assay outcomes as filed in PubChem BioAssay.
